Our source for the inhibition values is PubChem BioAssay.

Unmarked numbers belong to inactive results. Activity calls are given as the source filed them.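 The calls were made as follows: active = inhibition of the reporter signal at or above 50%; inactive = inhibition below 50%.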

The nature of the test: inhibitors of poly I:C-induced TLR3 signaling, primary screen, cell-based, poly I:C stimulus, luciferase, 10K MLSCN set (AID 602277). The following applies: HEK293-TLR3 RL24 IRF3 luciferase reporter, at 10 µM, hits give high values.
Consider `CCN(C(C)=O)c1nnc(CSc2nc3ccccc3s2)s1`, for which the inhibition is -233%.

With `CC(=O)NC1(C(F)(F)F)NC(=O)N(CC(C)C)C1=O` (configuration not stated), the inhibition was 14%.

For the molecule `CCOc1ccc2nc(Nc3nc4c(c(=O)[nH]3)CCC4)nc(C)c2c1`, the inhibition is -83.1%.

`CCOC(=O)N1CCC(NC(=O)CCC(=O)N2CC(C)Oc3ccc(Cl)cc32)CC1` (configuration not stated): the inhibition is 6.64%.

As for `Cc1ccccc1C(=O)NC1CCN(Cc2nnnn2Cc2ccccc2)CC1`, the inhibition was 19.8%.

`Cc1ccc2c(c1)CCCN2C(=O)C1CCCO1` (configuration not stated): the inhibition was 17.6%.

In the case of `CCCCc1ccc(NC(=O)C2CCCO2)cc1` (configuration not stated), the inhibition was -136%.

For `CC(=O)c1cccc(NC(=O)NCc2ccccn2)c1`, the inhibition is -125%.

With `Cc1ccc(OC(=O)CCC(=O)OCCCC(F)(F)C(F)(F)F)cc1`, the inhibition was 21.1%.

`O=C(CSc1nc2ccccc2o1)NC(=O)NCc1ccco1`: the inhibition is 12.3%.

Consider `Cc1ccccc1CN1CCN(C(=O)c2cccc(F)c2)CC1`, for which the inhibition is 12%.

For the molecule `CCOC(=O)C1=C(C)NC(=O)NC1c1ccc(Br)s1` (configuration not stated), the inhibition was 12.6%.

Regarding `COc1cccc(C(=O)n2cnnc2N)c1OC`, the inhibition is 21.1%.

In the case of `CN(C)S(=O)(=O)c1ccc(S(=O)(=O)N(Cc2ccco2)Cc2ccccc2Cl)cc1`, the inhibition was 53.4% (active).

For `CCOc1ccc(S(=O)(=O)Nc2cccc(Cl)c2)cc1`, the inhibition was 34.1%.

As to `CN(C)CCCN1C(=O)c2oc3ccc(Cl)cc3c(=O)c2C1c1cccnc1` (configuration not stated), the inhibition is 39%.

Turning to `COc1ccccc1N1CCN(Cc2nnnn2CCc2ccccc2)CC1`, the inhibition was 0.354%.
